# Experiments:
# Details in all cases: concentration: 1 μM, replicates: in singlicate; n = 1
# PDPK1 = system: PDPK1
# PFTAIRE2 = system: PFTAIRE2
# PFTK1 = system: T1, PFTK1
# T1 construct: gene CDK14
# PHKG1 = system: PHKG1
# PHKG2 = system: PHKG2
# PIK3C2B = system: PIK3C2B
# PIK3C2G = system: PIK3C2G
# PIK3CA = system: PIK3CA
# PIK3CB = system: PIK3CB
# PIK3CD = system: PIK3CD
# PIK3CG = system: PIK3CG
# PIK4CB = system: T2, PIK4CB
# T2 construct: gene PI4KB
# PIKFYVE = system: PIKFYVE
# PIM1 = system: PIM1
# PIM2 = system: PIM2
# PIM3 = system: PIM3
# PIP5K1A = system: PIP5K1A
# PIP5K1C = system: PIP5K1C
# PIP5K2B = system: PIP5K2B
# PIP5K2C = system: T3, PIP5K2C
# T3 construct: gene PIP4K2C
# 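Further: KINOMEscan kinase panel screen.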
SMILES,%Inh (PDPK1) [%],%Inh (PFTAIRE2) [%],%Inh (PFTK1) [%],%Inh (PHKG1) [%],%Inh (PHKG2) [%],%Inh (PIK3C2B) [%],%Inh (PIK3C2G) [%],%Inh (PIK3CA) [%],%Inh (PIK3CB) [%],%Inh (PIK3CD) [%],%Inh (PIK3CG) [%],%Inh (PIK4CB) [%],%Inh (PIKFYVE) [%],%Inh (PIM1) [%],%Inh (PIM2) [%],%Inh (PIM3) [%],%Inh (PIP5K1A) [%],%Inh (PIP5K1C) [%],%Inh (PIP5K2B) [%],%Inh (PIP5K2C) [%]
CN1C(=O)C(Nc2ccccc2)=C(c2ccccc2)C1=O [SB-300079],0,0,1,11,0,0,16,25,0,0,10,0,9,0,0,0,42,23,0,20
Cl.c1ccc(Cn2cnc3cc(Nc4ncnc5ccccc45)ccc32)cc1 [GW272142],0,16,23,0,1,3,0,1,71,0,0,0,6,0,0,0,0,38,0,17
CCCC(=O)Nc1n[nH]c2ncc(-c3cccc4ccccc34)cc12 [SB-642057],0,23,39,0,2,7,0,13,0,0,10,39,0,10,0,2,0,34,0,13
COC(=O)c1c(-c2ccccc2)c2cc(Br)ccc2c(=O)n1Cc1ccc(NC(=O)CCC(=O)O)cc1,0,17,0,0,0,0,1,0,24,0,7,0,5,4,24,3,4,0,35,0
Nc1nc(N)c2nc(-c3ccccc3)[nH]c2n1 [SKF-12778],14,6,9,0,0,0,68,6,0,21,8,19,12,0,5,0,0,47,8,35
Cc1nc(N(C)[C@H]2CN(C(=O)CC#N)CC[C@H]2C)c2cc[nH]c2n1,0,0,0,0,13,0,10,0,0,12,0,0,2,0,0,0,0,0,0,0
Cl.NS(=O)(=O)c1cccc(Nc2cc(-c3ccc(F)cc3)n[nH]2)c1 [GW824645],0,24,9,0,0,0,0,11,0,0,0,26,0,0,8,0,3,59,0,0
CCC(=O)c1c(-c2ccccc2)c2cc(Cl)ccc2c(=O)n1Cc1cc(S(C)(=O)=O)n(CC(F)F)n1,0,0,0,0,7,0,0,0,16,0,0,0,0,0,0,0,2,9,0,0
CCCNC(=O)Nc1ccc(Oc2ncnc3ccn(C)c23)cc1,0,10,0,0,0,19,27,14,0,30,12,0,0,0,5,0,0,17,47,27
Cc1cccc(-c2nc(Nc3ccc4c(cnn4C)c3)c3ccccc3n2)n1 [GW876731],37,10,22,0,0,0,44,0,3,61,0,26,91.5,8,1,21,0,0,0,0

# — publication PMC5540273 (PLoS ONE, 2017)
